Assay results reported in article PMC5540273 (PLoS ONE, 2017).

Assays:
Conditions in all cases: concentration: 1 μM, replicates: in singlicate; n = 1
PIP5K1A = tested on: PIP5K1A
PIP5K1C = tested on: PIP5K1C
PIP5K2B = tested on: PIP5K2B
PIP5K2C = tested on: T1, PIP5K2C
T1 construct: gene PIP4K2C

PKAC-alpha = tested on: T2, PKAC-alpha
T2 construct: gene PRKACA

PKAC-beta = tested on: T3, PKAC-beta
T3 construct: gene PRKACB

PKMYT1 = tested on: PKMYT1
PKN1 = tested on: PKN1
PKN2 = tested on: PKN2
PLK1 = tested on: PLK1
PLK2 = tested on: PLK2
PLK3 = tested on: PLK3
PLK4 = tested on: PLK4
PRKCD = tested on: PRKCD
PRKCE = tested on: PRKCE
PRKCH = tested on: PRKCH
PRKCI = tested on: PRKCI
PRKCQ = tested on: PRKCQ
PRKD1 = tested on: PRKD1
PRKD2 = tested on: PRKD2
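Further: KINOMEscan kinase panel screen.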

SMILES | %Inh (PIP5K1A) | %Inh (PIP5K1C) | %Inh (PIP5K2B) | %Inh (PIP5K2C) | %Inh (PKAC-alpha) | %Inh (PKAC-beta) | %Inh (PKMYT1) | %Inh (PKN1) | %Inh (PKN2) | %Inh (PLK1) | %Inh (PLK2) | %Inh (PLK3) | %Inh (PLK4) | %Inh (PRKCD) | %Inh (PRKCE) | %Inh (PRKCH) | %Inh (PRKCI) | %Inh (PRKCQ) | %Inh (PRKD1) | %Inh (PRKD2)
COC(=O)Nc1nc2ccc(Oc3ccc(CC(=O)Nc4cc(C(F)(F)F)ccc4F)cc3)cc2[nH]1 [GW680903] | 7% | 37% | 2% | 31% | 0% | 0% | 0% | 0% | 0% | 0% | 0% | 0% | 0% | 0% | 9% | 0% | 17% | 0% | 0% | 0%
Nc1ncc(-c2cn[nH]c2)c2scc(-c3ccc4c(c3)CCN4C(=O)Cc3ccccc3)c12 [GSK2593067] | 0% | 30% | 0% | 0% | 20% | 19% | 0% | 12% | 9% | 0% | 17% | 0% | 0% | 0% | 0% | 16% | 32% | 17% | 0% | 0%
NCCC(NC(=O)c1cc(Br)c(-c2ccnc3[nH]ccc23)s1)c1ccccc1.O=C(O)C(F)(F)F.O=C(O)C(F)(F)F (stereo not shown) [GSK1307810] | 82% | 81% | 0% | 57% | 99.4% | 99.6% | 0% | 50% | 87% | 0% | 28% | 35% | 19% | 99.6% | 98.1% | 98.3% | 0% | 90% | 0% | 31%
COc1cc(Nc2nccc(N3CCC(NC(=O)Nc4ccc5c(c4)OCO5)C3)n2)cc(OC)c1OC (stereo not shown) [GSK1379766] | 19% | 56% | 0% | 92.3% | 0% | 0% | 0% | 35% | 0% | 2% | 0% | 2% | 48% | 0% | 8% | 0% | 11% | 0% | 0% | 0%
Cc1ccc(O)cc1Nc1ccnc2ccc(C(C)(C)C)cc12 [GW856805] | 0% | 0% | 0% | 0% | 43% | 0% | 14% | 0% | 14% | 63% | 29% | 15% | 27% | 17% | 31% | 3% | 39% | 0% | 0% | 13%
Cl.Cl.NCC(NC(=O)c1cc(-c2cccnc2)c(-c2ccnc3[nH]ccc23)s1)c1ccccc1 (stereo not shown) [GSK1323434] | 29% | 80% | 10% | 65% | 95.7% | 91.2% | 10% | 0% | 0% | 2% | 35% | 0% | 0% | 95.4% | 82% | 88% | 47% | 75% | 1% | 12%
O=C1NC(=O)C(c2ccccc2Cl)=C1Nc1cccc(Cl)c1 [SB-342409] | 11% | 15% | 13% | 5% | 0% | 0% | 27% | 100% | 0% | 0% | 0% | 0% | 0% | 0% | 42% | 0% | 9% | 100% | 0% | 0%
Cc1nn2c(=O)cc(N3CCO[C@H](C)C3)nc2n1Cc1cccc(Cl)c1Cl [GSK2373693] | 0% | 83% | 4% | 0% | 23% | 14% | 62% | 43% | 0% | 0% | 0% | 0% | 48% | 0% | 74% | 13% | 24% | 12% | 14% | 2%
O=C(Nc1n[nH]c2nc(-c3cccc(O)c3)ccc12)C1CC1 [SB-711805] | 32% | 98% | 8% | 0% | 3% | 0% | 0% | 0% | 24% | 0% | 11% | 14% | 31% | 1% | 83% | 0% | 13% | 0% | 0% | 20%
COc1cccc(C2=C(Nc3cccc(O)c3)C(=O)NC2=O)c1 [SB-390771] | 0% | 39% | 14% | 38% | 0% | 0% | 9% | 100% | 0% | 0% | 0% | 0% | 15% | 20% | 27% | 19% | 16% | 98.4% | 0% | 0%
Cc1ccc(NC(=O)c2cccc(N3CCCCC3)c2)cc1-c1ccc(C(=O)NCC2CC2)cc1 [GSK1917008] | 0% | 25% | 8% | 0% | 0% | 14% | 0% | 17% | 0% | 0% | 0% | 0% | 0% | 10% | 3% | 19% | 5% | 0% | 0% | 0%
CNc1nccc(-c2ccc3c(N)n[nH]c3c2)n1 [GSK2206003] | 54% | 60% | 32% | 35% | 23% | 4% | 4% | 0% | 0% | 6% | 0% | 0% | 0% | 27% | 15% | 25% | 17% | 9% | 19% | 20%
CC(C)NCC(Cc1ccccc1)NC(=O)c1cc(Br)c(-c2ccnc3[nH]ccc23)s1.Cl.Cl (stereo not shown) [GSK1383281] | 14% | 49% | 17% | 37% | 99.4% | 99% | 0% | 40% | 57% | 0% | 13% | 38% | 90.1% | 84% | 89% | 82% | 19% | 50% | 75% | 71%
Fc1cc(Cl)ccc1Nc1ccnc2cc(-c3ccc(CN4CCSCC4)o3)ccc12 [GW560106] | 30% | 59% | 9% | 74% | 27% | 22% | 0% | 0% | 0% | 0% | 0% | 0% | 97.6% | 14% | 13% | 21% | 23% | 0% | 24% | 19%
